PubChem BioAssay (NCATS)
Records with an inconclusive call do not appear. Active and inactive are the calls of the source. Calls come from the whole dose curve; as a rule, active = well fitted activation curve with a large enough effect; inconclusive = small, poorly fitted or top-dose-only effect; inactive = no such curve, though single readings can be large or run the other way.

Biological target: Rap guanine nucleotide exchange factor 3 (Homo sapiens) (UniProt O95398)
Assay: Confirmatory qHTS for agonist of cAMP-regulated guanine nucleotide exchange factor 3 (EPAC1) (AID 1645881);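 note: EPAC1 catalysed release of BODIPY-GDP from Rap1B seen as fluorescence loss; 100% = effect of cAMP agonist control; nearly all actives have a fitted effect of over 75% in size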
Details: EPAC1 Rap1B BODIPY-GDP exchange fluorescence; series mostly up to 154 µM

Rap guanine nucleotide exchange factor 3 (Homo sapiens), sequence (O95398 whole entry, looked up): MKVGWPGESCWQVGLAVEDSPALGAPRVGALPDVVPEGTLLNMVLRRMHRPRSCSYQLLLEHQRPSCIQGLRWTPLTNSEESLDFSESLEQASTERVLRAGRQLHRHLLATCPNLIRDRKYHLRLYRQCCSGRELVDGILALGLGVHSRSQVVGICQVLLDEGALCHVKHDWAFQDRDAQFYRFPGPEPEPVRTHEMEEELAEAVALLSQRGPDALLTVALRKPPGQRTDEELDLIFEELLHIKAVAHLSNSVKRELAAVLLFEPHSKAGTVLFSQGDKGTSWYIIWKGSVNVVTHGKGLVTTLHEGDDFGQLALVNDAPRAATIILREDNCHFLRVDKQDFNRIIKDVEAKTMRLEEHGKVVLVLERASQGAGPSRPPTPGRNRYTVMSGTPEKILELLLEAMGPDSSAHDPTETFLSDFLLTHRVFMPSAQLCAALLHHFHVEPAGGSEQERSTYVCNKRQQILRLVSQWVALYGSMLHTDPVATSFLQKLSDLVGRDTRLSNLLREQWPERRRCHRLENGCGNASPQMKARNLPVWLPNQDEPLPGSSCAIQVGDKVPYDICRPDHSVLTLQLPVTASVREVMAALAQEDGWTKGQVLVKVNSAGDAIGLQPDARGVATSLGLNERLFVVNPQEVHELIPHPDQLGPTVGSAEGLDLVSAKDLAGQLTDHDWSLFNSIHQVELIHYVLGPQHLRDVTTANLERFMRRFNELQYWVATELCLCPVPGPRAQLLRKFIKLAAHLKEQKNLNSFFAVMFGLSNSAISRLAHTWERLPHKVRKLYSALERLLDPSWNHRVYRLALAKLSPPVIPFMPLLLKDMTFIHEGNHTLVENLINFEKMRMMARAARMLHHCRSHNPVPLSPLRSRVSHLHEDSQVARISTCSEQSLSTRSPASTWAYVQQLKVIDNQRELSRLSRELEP

Potency, inactive:
O=C1CSC2(C(=O)N(Cc3ccccc3F)c3ccccc32)N1c1ccc(F)cc1 (stereo not given)
CN(CCC#N)C(=O)COC(=O)c1c2c(nc3ccccc13)/C(=C/c1ccco1)CC2
COc1cc(C=NNc2ccc(S(=O)(=O)Nc3ccccc3C(=O)O)cc2[N+](=O)[O-])ccc1O
COc1cccc2sc(N3CCN(c4nc5ccccc5s4)CC3)nc12
O=C1C(Cl)=C(NC(=O)c2ccccc2)C(=O)C(Cl)=C1NC(=O)c1ccccc1
CCOCCCn1c(SCC(=O)Nc2cccc(OC)c2)nc2ccccc2c1=O
C#CCOCCOCCOCCNc1nc(N2CCN(C(=O)[C@H](Cc3cc4ccccc4[nH]3)n3cc([C@@H](N)Cc4ccc(O)cc4)nn3)CC2)nc(N2CCN(C(=O)[C@H](Cc3cc4ccccc4[nH]3)n3cc([C@@H](N)CC(C)C)nn3)CC2)n1
CN(C)S(=O)(=O)c1cccc(-c2nn(-c3ccccc3)cc2/C=C2\SC(=S)NC2=O)c1
Cc1cc(NS(=O)(=O)c2ccc(NC(=O)Cc3ccc(Cl)c(Cl)c3)cc2)no1
CCCCCCOC(=O)C(C#N)c1nc2ccccc2nc1N1CCOCC1 (stereo not given)
CC(=O)N1N=C(N)SC1c1ccc(Cl)c(Cl)c1 (stereo not given)
O=C(OCC(=O)N1CCCC1=O)c1cc(Cl)ccc1O
CCOC(=O)c1sc(N2C(=O)C(O)=C(C(=O)c3ccco3)C2c2cccc([N+](=O)[O-])c2)nc1C (stereo not given)
O=C1NN(c2cccc(Br)c2)C(=O)/C1=C/c1ccc(-c2cc([N+](=O)[O-])ccc2O)o1
CCc1ccc(Nc2n[n+](-c3ccccc3)c(-c3cc(OC)c(OC)cc3Br)s2)cc1
CC(C)(C)c1ccc(CC(=O)N2CCC2(C)C(=O)NS(=O)(=O)c2ccccc2)cc1 (stereo not given)
CC(C)N1CCc2c(sc(NC(=O)c3ccc(S(=O)(=O)N4CCCCC4C)cc3)c2C(N)=O)C1 (stereo not given)
O=C1CC(c2ccccc2)=C(c2ccccc2)C1
COc1ccc(C(C#N)N2N=C(C)CC2c2ccccc2)cc1 (stereo not given)
CCOC(=O)c1cc2c(=O)n3ccccc3nc2n(Cc2ccco2)c1=NC(=O)c1ccc(Br)cc1
CCOC(=O)C1=C(CSc2nc3ccccc3s2)NC(=O)NC1c1ccc(OC)cc1 (stereo not given)
Cn1c(=O)c2c(nc(N3CCOCC3)n2CCSc2ncccn2)n(C)c1=O
CCOc1ccc(S(=O)(=O)N2CCCCC2)c2ccccc12
O=C(c1ccco1)N(CCC(c1ccccc1)c1ccco1)Cc1ccco1 (stereo not given)
CC(C)OC(=O)/C(=C/c1ccc2c(c1)c1ccccc1n2C)NC(=O)c1ccccc1
C=CCn1c(NC(=O)c2ccccc2Cl)c(C#N)c2nc3ccccc3nc21
Cc1cccc(N=C2NC(=O)/C(=C/C=C/c3ccco3)S2)c1C
CC(=O)c1ccc(NC(=O)CSc2nc(Nc3ccccc3)nc(N3CCOCC3)n2)cc1
CN(C(=O)c1cc(-c2ccccc2)on1)C1CCCCC1
CCOC(=O)N1CCN(C(=O)CSc2nnc(Cc3ccccc3)o2)CC1
CCOC(=O)c1ccc(NC(=O)Cn2nc(C)c3nn(-c4ccc(Cl)cc4)c(C)c3c2=O)cc1
CN1N=C(C(C)(C)C)CC1=O
Cc1ccc(S(=O)(=O)NC(=O)Cn2nnc(-c3ccccc3)c2COc2ccc3ccccc3c2)cc1
CCOc1ccccc1NC(=O)COC(=O)c1ccc(S(=O)(=O)N2CCCC2)cc1
Cc1ccc(C(=O)c2cn(Cc3ccccc3)c3nc(C)ccc3c2=O)cc1
Cc1ccc(O)c(N=Cc2cc(Cc3ccccc3)cc([N+](=O)[O-])c2O)c1
O=C(c1ccc([N+](=O)[O-])o1)N1CCN(c2nc3c(Cl)cccc3s2)CC1
CC/C(=N/NC(=O)c1ccc2c(c1)OCO2)c1ccccc1O
Cn1nc(-c2ccccn2)nc2c(=O)n(C)c(=O)nc1-2
COc1ccc(C(=O)c2ccc(OC)c(OC)c2OC)cc1

Biological target: Rap guanine nucleotide exchange factor 4 (Homo sapiens) (UniProt Q8WZA2)
Assay: Confirmatory qHTS for agonist of cAMP-regulated guanine nucleotide exchange factor 4 (EPAC2) (AID 1645884);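 note: nucleotide exchange releases bodipy-GDP from Rap1 and this lowers its fluorescence; % is set by controls: 0 for no effect and ±100 for the full control effect; nearly all actives have a fitted effect of over 65% in size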
Details: EPAC2 GEF activity, Rap1B-BODIPY-GDP fluorescence; series mostly up to 154 µM

Rap guanine nucleotide exchange factor 4 (Homo sapiens), sequence (Q8WZA2 whole entry, looked up): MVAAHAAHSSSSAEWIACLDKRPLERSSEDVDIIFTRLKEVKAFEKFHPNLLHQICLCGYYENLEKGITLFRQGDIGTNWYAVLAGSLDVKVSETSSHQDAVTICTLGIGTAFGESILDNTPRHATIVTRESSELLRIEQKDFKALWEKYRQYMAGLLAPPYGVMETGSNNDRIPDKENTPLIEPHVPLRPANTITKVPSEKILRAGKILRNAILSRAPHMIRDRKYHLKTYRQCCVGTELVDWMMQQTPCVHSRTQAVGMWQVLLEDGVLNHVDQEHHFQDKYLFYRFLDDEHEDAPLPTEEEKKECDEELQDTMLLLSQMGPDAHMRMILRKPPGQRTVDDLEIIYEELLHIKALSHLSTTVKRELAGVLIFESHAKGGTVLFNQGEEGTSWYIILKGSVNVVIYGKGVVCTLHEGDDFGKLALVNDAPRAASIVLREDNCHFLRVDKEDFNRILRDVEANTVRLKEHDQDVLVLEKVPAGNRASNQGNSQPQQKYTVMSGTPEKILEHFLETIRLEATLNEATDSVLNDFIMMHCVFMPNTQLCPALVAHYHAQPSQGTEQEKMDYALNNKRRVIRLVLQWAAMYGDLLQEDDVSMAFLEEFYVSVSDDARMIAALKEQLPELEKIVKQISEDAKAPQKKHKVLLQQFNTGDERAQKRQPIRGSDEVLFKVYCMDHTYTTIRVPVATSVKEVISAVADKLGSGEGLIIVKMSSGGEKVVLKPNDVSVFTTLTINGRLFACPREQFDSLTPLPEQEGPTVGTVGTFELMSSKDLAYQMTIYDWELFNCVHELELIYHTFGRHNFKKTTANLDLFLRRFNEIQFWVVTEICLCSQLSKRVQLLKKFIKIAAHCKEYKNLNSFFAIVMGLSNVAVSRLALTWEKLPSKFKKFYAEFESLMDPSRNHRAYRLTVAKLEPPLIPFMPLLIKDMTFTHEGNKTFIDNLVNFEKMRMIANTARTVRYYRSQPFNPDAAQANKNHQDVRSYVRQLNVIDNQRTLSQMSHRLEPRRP

Potency, inactive:
O=C1CSC2(C(=O)N(Cc3ccccc3F)c3ccccc32)N1c1ccc(F)cc1 (stereo not given)
O=C1C(Cl)=C(NC(=O)c2ccccc2)C(=O)C(Cl)=C1NC(=O)c1ccccc1
CCOCCCn1c(SCC(=O)Nc2cccc(OC)c2)nc2ccccc2c1=O
CN(C)S(=O)(=O)c1cccc(-c2nn(-c3ccccc3)cc2/C=C2\SC(=S)NC2=O)c1
Cc1cc(NS(=O)(=O)c2ccc(NC(=O)Cc3ccc(Cl)c(Cl)c3)cc2)no1
CCCCCCOC(=O)C(C#N)c1nc2ccccc2nc1N1CCOCC1 (stereo not given)
O=C(OCC(=O)N1CCCC1=O)c1cc(Cl)ccc1O
CCOC(=O)c1sc(N2C(=O)C(O)=C(C(=O)c3ccco3)C2c2cccc([N+](=O)[O-])c2)nc1C (stereo not given)
O=C1NN(c2cccc(Br)c2)C(=O)/C1=C/c1ccc(-c2cc([N+](=O)[O-])ccc2O)o1
CCc1ccc(Nc2n[n+](-c3ccccc3)c(-c3cc(OC)c(OC)cc3Br)s2)cc1
COc1ccc(C(C#N)N2N=C(C)CC2c2ccccc2)cc1 (stereo not given)
CCOC(=O)c1cc2c(=O)n3ccccc3nc2n(Cc2ccco2)c1=NC(=O)c1ccc(Br)cc1
CCOC(=O)C1=C(CSc2nc3ccccc3s2)NC(=O)NC1c1ccc(OC)cc1 (stereo not given)
CCOc1ccc(S(=O)(=O)N2CCCCC2)c2ccccc12
O=C(c1ccco1)N(CCC(c1ccccc1)c1ccco1)Cc1ccco1 (stereo not given)
CC(C)OC(=O)/C(=C/c1ccc2c(c1)c1ccccc1n2C)NC(=O)c1ccccc1
Cc1cccc(N=C2NC(=O)/C(=C/C=C/c3ccco3)S2)c1C
CC(=O)c1ccc(NC(=O)CSc2nc(Nc3ccccc3)nc(N3CCOCC3)n2)cc1
CCOC(=O)N1CCN(C(=O)CSc2nnc(Cc3ccccc3)o2)CC1
CCOC(=O)c1ccc(NC(=O)Cn2nc(C)c3nn(-c4ccc(Cl)cc4)c(C)c3c2=O)cc1
CN1N=C(C(C)(C)C)CC1=O
Cc1ccc(S(=O)(=O)NC(=O)Cn2nnc(-c3ccccc3)c2COc2ccc3ccccc3c2)cc1
CCOc1ccccc1NC(=O)COC(=O)c1ccc(S(=O)(=O)N2CCCC2)cc1
Cc1ccc(C(=O)c2cn(Cc3ccccc3)c3nc(C)ccc3c2=O)cc1
Cc1ccc(O)c(N=Cc2cc(Cc3ccccc3)cc([N+](=O)[O-])c2O)c1
O=C(c1ccc([N+](=O)[O-])o1)N1CCN(c2nc3c(Cl)cccc3s2)CC1
CC/C(=N/NC(=O)c1ccc2c(c1)OCO2)c1ccccc1O
Cn1nc(-c2ccccn2)nc2c(=O)n(C)c(=O)nc1-2
COc1ccc(C(=O)c2ccc(OC)c(OC)c2OC)cc1

activation, inactive:
CN(CCC#N)C(=O)COC(=O)c1c2c(nc3ccccc13)/C(=C/c1ccco1)CC2 -0.614% [at 17.1 µM, percent relative to cAMP agonist control]
COc1cc(C=NNc2ccc(S(=O)(=O)Nc3ccccc3C(=O)O)cc2[N+](=O)[O-])ccc1O -6.92% [at 17.1 µM, percent relative to cAMP agonist control]
COc1cccc2sc(N3CCN(c4nc5ccccc5s4)CC3)nc12 2.2% [at 17.1 µM, percent relative to cAMP agonist control]
C#CCOCCOCCOCCNc1nc(N2CCN(C(=O)[C@H](Cc3cc4ccccc4[nH]3)n3cc([C@@H](N)Cc4ccc(O)cc4)nn3)CC2)nc(N2CCN(C(=O)[C@H](Cc3cc4ccccc4[nH]3)n3cc([C@@H](N)CC(C)C)nn3)CC2)n1 -1.86% [at 17.1 µM, percent relative to cAMP agonist control]
CC(=O)N1N=C(N)SC1c1ccc(Cl)c(Cl)c1 (stereo not given) -0.153% [at 17.1 µM, percent relative to cAMP agonist control]
CC(C)(C)c1ccc(CC(=O)N2CCC2(C)C(=O)NS(=O)(=O)c2ccccc2)cc1 (stereo not given) 0.17% [at 17.1 µM, percent relative to cAMP agonist control]
CC(C)N1CCc2c(sc(NC(=O)c3ccc(S(=O)(=O)N4CCCCC4C)cc3)c2C(N)=O)C1 (stereo not given) 4.64% [at 17.1 µM, percent relative to cAMP agonist control]
O=C1CC(c2ccccc2)=C(c2ccccc2)C1 -2.19% [at 17.1 µM, percent relative to cAMP agonist control]
Cn1c(=O)c2c(nc(N3CCOCC3)n2CCSc2ncccn2)n(C)c1=O 5.38% [at 17.1 µM, percent relative to cAMP agonist control]
C=CCn1c(NC(=O)c2ccccc2Cl)c(C#N)c2nc3ccccc3nc21 -3.42% [at 17.1 µM, percent relative to cAMP agonist control]
CN(C(=O)c1cc(-c2ccccc2)on1)C1CCCCC1 6.82% [at 17.1 µM, percent relative to cAMP agonist control]
